# Data: PubChem BioAssay (Tox21)
# Values without a mark were called inactive. Results filed as inconclusive are left out. Entries that show only a call come without a potency. Active and inactive are the calls of the source. Unless noted, the call rests on the fitted dose curve; in most records, active means well fitted curve in the direction sought with a large enough effect in the repeat runs; inconclusive means weak or mixed curves; inactive means no such curve, though single readings can be large; an effect the other way counts as inactive or inconclusive.
# Tests used:
# [1] = qHTS assay to identify small molecule agonists of the estrogen receptor alpha (ER-alpha) signaling pathway in the presence of an antagonist - cell viability counter screen (AID 1259386);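 further: cells exposed to compounds for 22 h at 37 °C before the viability read; nearly all actives have a fitted effect of over 30% in size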; further: potency means the concentration at half of the fitted maximal effect; on activity change, negative = cytotoxicity: series mostly up to about 92 µM
# Method in brief: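 ICI-182,780 at 10.0nM final accompanies the compound titration (15 concentrations, 22hr, 37C) on VM7Luc4E2 cells. The CellTiter-Fluor fluorescence readout runs in the same wells as the luciferase assay.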
# [2] = molecular target: Progesterone receptor (Homo sapiens) (UniProt P06401); experiment: qHTS assay to identify small molecule agonists of the progesterone receptor (PR) signaling pathway (AID 1346784; calls by dose curve; further: nearly all actives have a fitted effect of over 30% in size)
# Method in brief: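 Using charcoal-stripped serum (2%) to limit endogenous steroids, PR-UAS-bla HEK 293T cells received compounds for 16 hr at 37C after 6 hr plating; beta-lactamase FRET fluorescence was recorded following 2 hr substrate loading at room temperature.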
# [3] = molecular target: Progesterone receptor (Homo sapiens) (UniProt P06401); experiment: qHTS assay to identify small molecule antagonists of the progesterone receptor (PR) signaling pathway (AID 1346795; active means well fitted inhibition curve with a large enough effect in the signal ratio in the repeat runs, not every such curve was filed as active; the % refers to the signal ratio)
# Method in brief: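 Inhibition of R5020-induced (1 nM final) beta-lactamase reporter signal in PR-UAS-bla HEK293T cells was scored by FRET fluorescence after overnight (16 hr) compound treatment.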
# [4] = qHTS assay to identify small molecule antagonists of the progesterone receptor (PR) signaling pathway - cell viability counter screen (AID 1346798); further: series mostly up to about 92 µM; nearly all actives have a fitted effect of over 50% in size
# Method in brief: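 ATP content as viability readout: CellTiter-Glo luminescence, 30 min room temperature, in PR-UAS-bla HEK293T cells after 16 hr compound/R5020 treatment at 37C and 5% CO2.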
# [5] = qHTS assay to identify small molecule antagonists of the TGF-beta/Smad signaling pathway - cell viability counter screen (AID 1346824); further: nearly all actives have a fitted effect of over 50% in size
# Method in brief: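 Cytotoxicity counter-screen run in the same wells as the beta-lactamase Smad reporter read: CellTiter-Glo luminescence after 30 min at room temperature. HEK 293T SBE-bla cells had 5 hr compound exposure at 37 C with TGF-beta1 (0.25 ng/mL stock).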
# [6] = qHTS assay to identify small molecule agonists of the TGF-beta/Smad signaling pathway (AID 1346859; active means well fitted activation curve with a large enough effect in the signal ratio in the repeat runs, not every such curve was filed as active; the % refers to the signal ratio; further: series mostly up to about 77 µM)
# Method in brief: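 Stable Smad binding element-beta-lactamase HEK 293T cells; 5 hr compound exposure at 37 C under 5% CO2; 2 hr room-temperature substrate step; fluorescence excited at 405 nm, collected at 460 nm and 530 nm.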
# [7] = molecular target: Thyrotropin-releasing hormone receptor (Homo sapiens) (UniProt P34981); experiment: qHTS assay to identify small molecule antagonists of the thyrotropin-releasing hormone receptor (TRHR) signaling pathway (AID 1346877; active means well fitted inhibition curve with a large enough effect in the repeat runs, not every such curve was filed as active; further: series mostly up to about 51 µM)
# Method in brief: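 Screening used HEK293 cells engineered with TRHR, with a brief 5 min room-temperature compound exposure preceding addition of TRH to 1 nM. The read-out was kinetic calcium-dye fluorescence, concentration-response from 15 doses in triplicate.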
# [8] = molecular target: Thyrotropin-releasing hormone receptor (Homo sapiens) (UniProt P34981); experiment: qHTS assay to identify small molecule agonists of the thyrotropin-releasing hormone receptor (TRHR) signaling pathway (AID 1346891; calls by dose curve;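 further: HEK293 cells expressing TRHR with calcium dye readout; series mostly up to about 58 µM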)
# Method in brief: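 In 1536-format, 1500 TRHR-Hek293 cells per well grew 18 h, took up calcium dye for 2 h at 37 °C, received compound, and were read kinetically; 15-point titrations, triplicates.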
# [9] = Human pregnane X receptor (PXR) small molecule agonists, qHTS cell viability counter screen (AID 1346977); further: nearly all actives have a fitted effect of over 50% in size; further: potency means the concentration at half of the fitted maximal effect
# Method in brief: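 Readout is CellTiter-Fluor fluorescence from PXR-Luc HepG2 cells. Plated cells rested 5hr, then were treated with compounds for 24hr at 37C and 5% CO2, with reagent present during the last hour.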
# [10] = Caspase-3/7 induction in HepG2 cells by small molecules, qHTS assay (AID 1346978); further: nearly all actives have a fitted effect of over 15% in size
# Method in brief: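 Caspase-3/7 induction was measured by Caspase-Glo 3/7 luminescence (30 min, room temperature) after a 17 hr compound exposure of wild-type HepG2 cells seeded at 2,000 per well and pre-incubated 5 hr.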
# [11] = Caspase-3/7 induction in CHO-K1 cells by small molecules, qHTS cell viability counter screen (AID 1346979); further: nearly all actives have a fitted effect of over 35% in size; further: potency means the concentration at half of the fitted maximal effect
# Method in brief: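 To flag cytotoxic compounds, treated CHO-K1 wild-type cells were given CellTiter-Fluor at 16hr and read fluorescently after 1hr at 37C; the caspase-3/7 luminescence was measured in these same wells.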
# [12] = Caspase-3/7 induction in CHO-K1 cells by small molecules, qHTS assay (AID 1346980); further: nearly all actives have a fitted effect of over 15% in size
# Method in brief: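 Luminescent Caspase-Glo 3/7 read (30min, room temperature) quantified apoptosis induction. Cells were wild-type CHO-K1, treated with compound for 17hr at 37 C and 5% CO2.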
# [13] = Caspase-3/7 induction in HepG2 cells by small molecules, qHTS cell viability counter screen (AID 1346981); further: nearly all actives have a fitted effect of over 30% in size; further: potency means the concentration at half of the fitted maximal effect; on activity change, negative = cytotoxicity: series mostly up to about 92 µM
# Method in brief: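 Multiplexed with the caspase-3/7 assay: HepG2 cells, 16 hr compound treatment, CellTiter-Fluor viability detection by fluorescence.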
# [14] = molecular target: Nuclear receptor subfamily 1 group I member 2 (Homo sapiens) (UniProt O75469); experiment: Human pregnane X receptor (PXR) small molecule agonists, qHTS assay (AID 1346982); further: nearly all actives have a fitted effect of over 35% in size
# Method in brief: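 We seeded PXR-Luc HepG2 cells in assay medium containing 5% charcoal-stripped FBS, added compounds 5 hr later, incubated 24 hr, and read luminescence with ONE-Glo reagent.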
# [15] = molecular target: Cytochrome P450 2D6 (Homo sapiens) (UniProt P10635); experiment: Cytochrome P450 Family 2 Subfamily D Member 6 (CYP2D6) small molecule antagonists: luciferase reporter qHTS assay (AID 1671196); further: nearly all actives have a fitted effect of over 50% in size; further: potency means the concentration at half of the fitted maximal effect; on activity change, negative = inhibition: series mostly up to about 120 µM
# Method in brief: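 Luminescence (RLU), read 20 min after detection reagent, indicated CYP2D6 conversion of proluciferin to luciferin during a 1 h NADPH-dependent reaction at room temperature.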
# [16] = qHTS assay to identify small molecule agonists of the progesterone receptor (PR) signaling pathway - cell viability counter screen (AID 1346799; calls by dose curve; further: nearly all actives have a fitted effect of over 45% in size)
# Method in brief: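 Cytotoxicity in PR-bla HEK293T cells: 16 h compound, 37C; CellTiter-Glo added post-FRET read; luminescence after 30 min RT.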
# [17] = qHTS assay to identify small molecule agonists of the TGF-beta/Smad signaling pathway - cell viability counter screen (AID 1346829); further: top concentration of the series differs between compounds; nearly all actives have a fitted effect of over 45% in size
# Method in brief: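 Compound-treated SBE-bla HEK 293T cells (5 hr, 37 C) were assessed for viability with CellTiter-Glo in parallel with the reporter read.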
# Thyrotropin-releasing hormone receptor (Homo sapiens), sequence (P34981 whole entry, looked up): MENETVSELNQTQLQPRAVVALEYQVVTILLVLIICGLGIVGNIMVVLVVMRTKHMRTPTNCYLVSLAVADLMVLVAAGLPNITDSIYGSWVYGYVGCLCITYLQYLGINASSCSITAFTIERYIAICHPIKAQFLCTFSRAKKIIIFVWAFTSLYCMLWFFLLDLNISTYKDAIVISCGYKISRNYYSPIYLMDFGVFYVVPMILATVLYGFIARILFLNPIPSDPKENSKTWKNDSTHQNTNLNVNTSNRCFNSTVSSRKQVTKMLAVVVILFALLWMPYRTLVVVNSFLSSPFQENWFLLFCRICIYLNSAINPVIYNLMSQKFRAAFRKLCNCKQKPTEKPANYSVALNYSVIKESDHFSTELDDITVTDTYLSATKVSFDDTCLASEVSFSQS
# Nuclear receptor subfamily 1 group I member 2 (Homo sapiens), sequence (O75469 whole entry, looked up): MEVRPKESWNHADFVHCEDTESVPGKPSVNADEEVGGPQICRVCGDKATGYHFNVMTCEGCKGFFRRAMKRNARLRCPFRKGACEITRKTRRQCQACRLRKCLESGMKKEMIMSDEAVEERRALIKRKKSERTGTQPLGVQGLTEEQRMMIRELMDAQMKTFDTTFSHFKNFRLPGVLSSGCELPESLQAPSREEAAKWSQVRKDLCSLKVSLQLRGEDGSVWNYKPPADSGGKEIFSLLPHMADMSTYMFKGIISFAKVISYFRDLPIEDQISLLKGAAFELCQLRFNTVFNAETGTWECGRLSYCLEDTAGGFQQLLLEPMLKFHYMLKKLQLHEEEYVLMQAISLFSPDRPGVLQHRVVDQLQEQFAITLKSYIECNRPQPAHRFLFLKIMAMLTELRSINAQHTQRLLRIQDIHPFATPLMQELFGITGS
# Cytochrome P450 2D6 (Homo sapiens), sequence (P10635 whole entry, looked up): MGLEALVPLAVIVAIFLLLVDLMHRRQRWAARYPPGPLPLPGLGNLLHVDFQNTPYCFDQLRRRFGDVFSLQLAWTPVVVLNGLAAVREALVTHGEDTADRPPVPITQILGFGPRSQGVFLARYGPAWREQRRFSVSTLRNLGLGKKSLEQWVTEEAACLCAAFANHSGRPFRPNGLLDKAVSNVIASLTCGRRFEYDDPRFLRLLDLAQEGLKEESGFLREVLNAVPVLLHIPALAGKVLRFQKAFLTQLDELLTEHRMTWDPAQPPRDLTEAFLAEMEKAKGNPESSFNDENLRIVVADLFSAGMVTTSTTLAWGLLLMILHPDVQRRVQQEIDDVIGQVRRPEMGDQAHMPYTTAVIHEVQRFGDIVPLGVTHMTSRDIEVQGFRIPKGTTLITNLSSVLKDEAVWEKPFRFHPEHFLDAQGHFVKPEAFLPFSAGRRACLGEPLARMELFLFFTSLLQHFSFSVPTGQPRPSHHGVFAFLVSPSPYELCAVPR
# Progesterone receptor (Homo sapiens), sequence (P06401 whole entry, looked up): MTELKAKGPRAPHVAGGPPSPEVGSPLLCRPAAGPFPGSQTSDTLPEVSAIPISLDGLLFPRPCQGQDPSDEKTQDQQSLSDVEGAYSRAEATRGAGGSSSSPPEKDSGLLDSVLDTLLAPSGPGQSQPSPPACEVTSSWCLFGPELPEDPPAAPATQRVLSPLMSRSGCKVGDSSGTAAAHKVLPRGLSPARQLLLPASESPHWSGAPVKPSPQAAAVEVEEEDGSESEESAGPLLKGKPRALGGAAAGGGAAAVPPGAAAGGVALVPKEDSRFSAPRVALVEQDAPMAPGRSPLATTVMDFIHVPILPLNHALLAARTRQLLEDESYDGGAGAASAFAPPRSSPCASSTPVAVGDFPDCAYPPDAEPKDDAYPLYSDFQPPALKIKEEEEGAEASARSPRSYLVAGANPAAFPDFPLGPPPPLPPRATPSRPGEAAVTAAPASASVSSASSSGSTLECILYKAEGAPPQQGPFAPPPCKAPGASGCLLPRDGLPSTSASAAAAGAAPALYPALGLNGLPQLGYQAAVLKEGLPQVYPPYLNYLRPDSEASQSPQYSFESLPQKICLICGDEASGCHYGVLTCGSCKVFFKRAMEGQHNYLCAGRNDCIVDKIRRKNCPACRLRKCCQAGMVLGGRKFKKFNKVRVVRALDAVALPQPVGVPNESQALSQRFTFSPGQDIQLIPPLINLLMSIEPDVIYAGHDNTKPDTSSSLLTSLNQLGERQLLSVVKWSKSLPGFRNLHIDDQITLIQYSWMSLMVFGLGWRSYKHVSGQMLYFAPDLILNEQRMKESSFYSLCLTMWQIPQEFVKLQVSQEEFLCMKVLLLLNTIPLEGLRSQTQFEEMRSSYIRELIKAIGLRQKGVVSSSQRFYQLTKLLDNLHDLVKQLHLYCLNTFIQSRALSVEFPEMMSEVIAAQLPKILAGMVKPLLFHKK
structure (smiles),measurement,setting,value
CCN(CC)c1ccc2c(-c3ccc(S(=O)(=O)O)cc3S(=O)(=O)[O-])c3ccc(=[N+](CC)CC)cc-3oc2c1,Potency,[1],7.07 µM (active)
same,Potency,[2],inactive
same,Potency,[3],inactive
same,Potency,[4],inactive
same,Potency,[5],inactive
same,Potency,[6],inactive
same,Potency,[7],inactive
same,outcome,[8],inactive
same,Potency,[9],5.01 µM (active)
same,Potency,[10],inactive
same,Potency,[11],6.31 µM (active)
same,Potency,[12],inactive
same,Potency,[13],8.91 µM (active)
same,Potency,[14],inactive
same,Potency,[15],29.2 µM (active)
O=C(O)CCN(C1(C(=O)NO)CCCC1)S(=O)(=O)c1ccc(Oc2ccc(F)cc2)cc1,Potency,[1],inactive
same,Potency,[2],inactive
same,Potency,[3],inactive
same,Potency,[16],inactive
same,Potency,[5],inactive
same,Potency,[17],inactive
same,Potency,[6],inactive
same,Potency,[7],inactive
same,Potency,[9],inactive
same,Potency,[10],inactive
same,Potency,[11],inactive
same,Potency,[12],inactive
same,Potency,[13],inactive
same,Potency,[14],inactive
same,Potency,[15],inactive
c1ccsc1,Potency,[1],inactive
same,Potency,[2],inactive
same,Potency,[3],inactive
same,Potency,[16],inactive
same,Potency,[5],inactive
same,Potency,[17],inactive
same,Potency,[6],inactive
same,Potency,[7],inactive
same,outcome,[8],inactive
same,Potency,[9],inactive
same,Potency,[10],inactive
same,Potency,[11],inactive
same,Potency,[12],inactive
same,Potency,[13],inactive
same,Potency,[14],inactive
same,Potency,[15],inactive
COc1cc2nc(N3CCN(C(=O)c4ccco4)CC3)nc(N)c2cc1OC,"activity change, negative = cytotoxicity",[1],-1.18% [at 19 µM]
same,activation,[2],4.29% [at 19 µM]
same,"activity change, negative = inhibition",[3],5.13% [at 18.9 µM]
same,"activity change, negative = cytotoxicity",[4],-16.5% [at 18.9 µM]
same,"activity change, negative = cytotoxicity",[16],2.28% [at 19 µM]
same,"activity change, negative = cytotoxicity",[17],0.758% [at 15.8 µM]
same,activation,[6],-4.52% [at 15.8 µM]
same,Potency,[9],11.6 µM (active)
same,caspase activation,[10],12.8% [at 19 µM]
same,caspase-3/7 activation,[12],0.614% [at 19 µM]
same,"activity change, negative = cytotoxicity",[13],-12% [at 19 µM]
same,activation,[14],6.3% [at 19 µM]
same,"activity change, negative = inhibition",[15],-17.8% [at 23.6 µM]
CC(=O)OCC=C(C)C,Potency,[1],inactive
same,Potency,[2],inactive
same,Potency,[3],inactive
same,Potency,[16],inactive
same,Potency,[5],inactive
same,Potency,[17],inactive
same,Potency,[6],inactive
same,Potency,[9],inactive
same,Potency,[10],inactive
same,Potency,[12],inactive
same,Potency,[13],inactive
same,Potency,[14],inactive
same,Potency,[15],inactive
CCCCCCOC(=O)C(C)CC (stereo not drawn),Potency,[1],inactive
same,Potency,[2],inactive
same,Potency,[3],inactive
same,Potency,[16],inactive
same,Potency,[17],inactive
same,Potency,[6],inactive
same,Potency,[7],inactive
same,outcome,[8],inactive
same,Potency,[9],inactive
same,Potency,[10],inactive
same,Potency,[11],inactive
same,Potency,[12],inactive
same,Potency,[13],inactive
same,Potency,[14],inactive
CC(N=C(NC#N)Nc1ccncc1)C(C)(C)C (stereo not drawn),Potency,[1],inactive
same,Potency,[2],inactive
same,Potency,[3],inactive
same,Potency,[16],inactive
same,Potency,[5],inactive
same,Potency,[17],inactive
same,Potency,[6],inactive
same,Potency,[7],inactive
same,Potency,[10],inactive
same,Potency,[11],inactive
same,Potency,[12],inactive
same,Potency,[13],inactive
